Source: PubChem
Rows were chosen to be rich in hits. Some 2.2% of all compounds tested hit in one or more screens of this group.
TGFb SMAD3 inh: TGF-b pathway inhibition. HepG2 CAGA-GFP TGF-b/SMAD3 reporter, GFP fluorescence, 18 h; TGF-beta stimulated, 500 pg/mL final. Potency, µM (series often up to 46.1 µM), inactives show at the highest dose activity, negative = inhibition, hits mostly inhibitors. actives 1.2% (n = 410,000); note: potency is the fitted concentration of half-maximal effect; % is set by controls: 0 for no effect and ±100 for the full control effect; nearly all actives have a fitted effect of over 65% in size
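HEPG2 CAGA-GFP, 1000 cells/well; 2 h settle, 37 C; cpd via pin tool; TGF-b 500 pg/mL final; 18 h, 37 C; GFP imaging ex488/em500-530; %Activity normalised to -TGF-b and +DMSO controls; CRC fit, curve class.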
ATXN2 expr inh: inhibitors of ATXN2 expression; HEK-293 ATXN2-luciferase reporter, luminescence, 24 h; Potency, µM (series often up to 57 µM), without a hit: at the top dose activity change, negative = inhibition, most hits filed as inhibitors; actives 0.72% (n = 360,000); AID 1745845; note: potency is the fitted concentration of half-maximal effect; % is set by controls: 0 for no effect and ±100 for the full control effect; nearly all actives have a fitted effect of over 55% in size
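ATXN2-luciferase reporter cells (luciferase flanked by upstream and downstream ATXN2 gene portions) were treated 24 h at 37 °C with compounds at up to 57 uM. SteadyGlo luminescence gave expression; GF-AFC fluorescence gave viability.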
mIDH1 inhibitor: inhibitors of human mutant IDH1 R132H; AID 602179; IDH1-R132H enzyme, NADPH consumption, diaphorase/resazurin fluorescence; actives 0.093% (n = 390,000); Potency, µM (series often up to 76.6 µM), for inactives: at the top dose activity change, negative = inhibition, most hits filed as inhibitors; O75874; note: potency is the fitted concentration of half-maximal effect; % is set by controls: 0 for no effect and ±100 for the full control effect; nearly all actives have a fitted effect of over 65% in size
Target sequence (O75874 whole entry R132H, stated change not applied): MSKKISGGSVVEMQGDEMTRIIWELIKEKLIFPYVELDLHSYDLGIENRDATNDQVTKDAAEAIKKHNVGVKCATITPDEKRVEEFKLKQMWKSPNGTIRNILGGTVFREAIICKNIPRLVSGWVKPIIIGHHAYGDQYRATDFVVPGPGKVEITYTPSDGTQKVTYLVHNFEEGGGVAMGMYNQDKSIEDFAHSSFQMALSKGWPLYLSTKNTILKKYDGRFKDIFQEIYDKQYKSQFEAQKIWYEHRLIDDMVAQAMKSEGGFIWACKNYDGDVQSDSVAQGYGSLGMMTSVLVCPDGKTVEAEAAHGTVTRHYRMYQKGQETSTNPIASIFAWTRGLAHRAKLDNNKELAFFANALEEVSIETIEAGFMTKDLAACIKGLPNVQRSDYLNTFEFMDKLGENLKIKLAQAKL
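IDH1-R132H (0.5 ug/mL dispensed) in pH 7.5 Tris buffer was preincubated 30 min with compound, then given a substrate mix of 0.016 mM NADPH and 2 mM alpha-KG for 80 min at room temperature; remaining NADPH was read by diaphorase/resazurin fluorescence.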
ATXN viability: cell viability loss in ATXN counter-screen; S2 cells (HEK-293 line with an ATXN2-luciferase reporter) viability, CellTiter-Fluor protease fluorescence, 24 h; Potency, µM (highest dose often 56.7 µM), usual class: cytotoxic; actives 0.49% (n = 400,000); note: potency is the fitted concentration of half-maximal effect; nearly all actives have a fitted effect of over 40% in size
HepG2 tox-1: counter-screen for TGF-b inhibitors: cytotoxicity in HepG2 cells; HepG2 CAGA-GFP viability, ATP luminescence, 18 h; Potency, µM (doses to about 46.1 µM), inactives show top-dose activity change, negative = cytotoxicity, most hits filed as cytotoxic; actives 0.76% (n = 410,000); AID 588856; note: potency is the fitted concentration of half-maximal effect
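HepG2 CAGA-GFP cells (1000/well, DMEM with 1% FBS) received compound, then TGF-beta at 500 pg/mL final, and were incubated 18 hours at 37 degrees C. Viability was read by CellTiter-Glo luminescence. Media-only wells were set as complete cell-killing and DMSO as no toxicity.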
LDHA block: inhibitors of human lactate dehydrogenase A; P00338; purified LDHA, NADH/diaphorase-resazurin fluorescence; stronger effect = lower value; activity change, % (values are at about 110 or 230 µM); actives 0.15% (n = 480,000); in the data active = activity change below about -30%; inconclusive = mostly about -25% to -30%;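 note: plate controls were DMSO wells for no effect and wells without enzyme for full effect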
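Resorufin fluorescence (ex540/em590), read at 0 and 20 min after diaphorase/resazurin addition, reports the NADH left after a 5 min room-temperature reaction of 2 nM human LDH5 with 0.06 mM NADH and 0.2 mM pyruvate.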
TGFb confirm: confirmation of TGF-b signaling inhibitors in HepG2 reporter cells | shares compounds with TGFb SMAD3 inh | Potency, µM (top dose mostly 46.1 µM), without a hit: top-dose activity, negative = inhibition, most hits filed as inhibitors | actives 63% (n = 1,600) | HepG2 CAGA-GFP TGF-b reporter, GFP fluorescence, 18 h; cells stimulated with TGF-beta, 500 pg/mL | AID 720534; note: potency is the fitted concentration of half-maximal effect; % is set by controls: 0 for no effect and ±100 for the full control effect; nearly all actives have a fitted effect of over 65% in size
HepG2 tox-2: counter-screen for TGF-b inhibitors: cytotoxicity in HepG2 cells. HepG2 CAGA-GFP viability, ATP luminescence, 18 h; cells stimulated with TGF-beta, 500 pg/mL. AID 720535. shares compounds with TGFb SMAD3 inh. Potency, µM (series often up to 46.1 µM), without a hit: top-dose activity, negative = cytotoxicity, most hits filed as inhibitors. actives 27% (n = 1,600); note: potency is the fitted concentration of half-maximal effect; % is set by controls: 0 for no effect and ±100 for the full control effect; nearly all actives have a fitted effect of over 70% in size
CCL64 TGFb inh: blocks TGF-b signaling in CCL64 reporter cells | shares compounds with TGFb SMAD3 inh | CCL64 CAGA-GFP reporter, TGF-b stimulated, GFP fluorescence, 18 h | Potency, µM (top dose mostly 46.1 µM), without a hit: at the highest dose activity, negative = inhibition, most hits filed as inhibitors | actives 41% (n = 1,600) | AID 720536; note: potency is the fitted concentration of half-maximal effect; nearly all actives have a fitted effect of over 65% in size
TGFb COP inh: TGF-b inhibition validated with COP promoter. HepG2 COP-GFP TGF-b reporter, GFP fluorescence, 18 h; cells stimulated by added recombinant TGF-beta. shares compounds with TGFb SMAD3 inh. actives 3% (n = 1,600). Potency, µM (highest dose often 46.1 µM), for inactives: at the top dose activity, negative = inhibition, most hits filed as inhibitors; note: potency is the fitted concentration of half-maximal effect; nearly all actives have a fitted effect of over 70% in size
* = called active by the depositor; i = inactive; ? = inconclusive; / = no result given. Unless noted, calls come from the whole dose curve; as a rule, active = well fitted curve in the direction sought with a large enough effect; inconclusive = small, poorly fitted or top-dose-only effect, or another doubt; inactive = no such curve, though single readings can be large; an effect the other way counts as inactive or inconclusive.

SMILES	TGFb SMAD3 inh	ATXN2 expr inh	mIDH1 inhibitor	ATXN viability	HepG2 tox-1	LDHA block	TGFb confirm	HepG2 tox-2	CCL64 TGFb inh	TGFb COP inh
COc1ccc2oc(=Nc3cc(F)ccc3F)c(C(N)=O)cc2c1	8.9µM*	-30%	1%	i	-7%	-3	?	0%	-6%	22%
COc1cc(N2CCC(C(N)=O)CC2)ccc1Nc1nc(N)c(Cl)c(Nc2ccccc2S(=O)(=O)C(C)C)n1	/	-15%	/	/	/	/	/	/	/	/
COc1ccc(-c2cc(N)n(S(=O)(=O)c3c(F)c(F)c(F)c(F)c3F)n2)cc1OC	4µM*	7.9µM*	-4%	10µM*	8.9µM*	4	2.6µM*	8.2µM*	2.9µM*	?
Cc1ccnc(NC(=S)N2CCN(c3cccc(C(F)(F)F)c3)CC2)c1	13µM*	?	-9%	?	-23%	-2	7.3µM*	13µM*	-15%	30%
CCOC(=O)C1=C(O)/C(=C/c2ccc(OCC(=O)O)c(OC)c2)SC1=Nc1ccc(OCC)cc1	-16%	1%	4%	i	-12%	0	/	/	/	/
CC1CCCCN1C(=O)C1CCCCN1S(=O)(=O)c1cccc([N+](=O)[O-])c1 (configuration not stated)	6%	-5%	6%	i	2%	-2	/	/	/	/
O=S(=O)(Nc1cc(Sc2cccc3cccnc23)c(O)c2ccccc12)c1ccc(F)cc1	0.79µM*	?	19%	4µM*	1.1µM*	27	12µM*	15µM*	2.6µM*	31%
CCC1=C(CC2NCCc3ccccc32)CC2c3cc(OC)c(OC)cc3CCN2C1 (configuration not stated)	2.8µM*	8.9µM*	5%	?	-29%	-3	1.5µM*	?	5.2µM*	22%
CCN(CC)S(=O)(=O)c1ccc2c(c1)N(CC(=O)Nc1cccc(C)c1C)C(=O)C1CCCN21 (configuration not stated)	?	/	14%	/	-6%	3	/	/	/	/
O=C(NC1CCCC1)c1cn(C2CCN(Cc3cccc4cccnc34)CC2)nn1	/	/	/	i	/	/	/	/	/	/
O=C(CSCc1ccc([N+](=O)[O-])cc1)NC1CC2CCC1C2 (configuration not stated)	-4%	1%	5%	i	-6%	-4	/	/	/	/
O=C(O)c1ccccc1NC(c1ccccc1)c1ccc2cccnc2c1O (configuration not stated)	8.9µM*	?	2%	?	-20%	-4	6.5µM*	?	15µM*	-24%
Oc1c(CN2CCCCC2)cc(Br)c2cccnc12	2.8µM*	4µM*	3%	3.5µM*	-46%	13	21µM*	?	7.3µM*	19%
O=C(NCC1CC1)c1cccc2c1C(=O)c1ccc(N3CCCC3)cc1S2(=O)=O	-14%	2%	-3%	i	3%	-2	/	/	/	/
COCCN=C1N[C@@H](c2ccc(Br)cc2)C(C(=O)OC)=C(C)N1Cc1ccccc1	10µM*	?	-3%	?	-73%	-7	?	?	?	62%
Cc1cc(Cl)ccc1C(O)c1ncc(-c2ccccc2Cl)[nH]1 (configuration not stated)	?	4%	/	i	-26%	-3	/	/	/	/
COc1cccc2c1C(=O)c1c(O)c3c(c(O)c1C2=O)C[C@](O)(C(C)=O)C[C@H]3O[C@@H]1C[C@@H](N)[C@@H](O)[C@@H](C)O1	1µM*	?	4%	?	-86%	2	1µM*	0.52µM*	4.1µM*	?
CC(C)c1nc(NCCO)c(C#N)c2c1CCCC2	-9%	1%	-6%	i	-16%	-7	/	/	/	/
COc1ccccc1NS(=O)(=O)c1cccc(NC(=O)Nc2ccccc2)c1	10µM*	-29%	-6%	i	-25%	-6	?	?	?	57%
CC(c1ccco1)N(C(=O)Cc1c[nH]c2ccccc12)C1CC1 (configuration not stated)	/	/	/	/	/	-5	/	/	/	/
COC(=O)C1CCC(=O)N1C(c1ccc(OC)cc1)c1cc(OC)c(OC)c(OC)c1 (configuration not stated)	2µM*	4%	1%	?	2%	15	?	-2%	5.8µM*	?
OC[C@@H]1CN(Cc2ccc(-c3ccccc3)cc2)C[C@H](n2cnc3c(Nc4ccccc4)ncnc32)O1	10µM*	?	/	i	-23%	-5	8.2µM*	?	?	26%
CN1CCN(Cc2cc(COCc3ccccc3)c3cccnc3c2O)CC1	4.5µM*	4µM*	4%	?	-30%	8	-18%	?	7.3µM*	5%
COC(=O)c1cc(COC(=O)c2nc3nc(C)cc(C)n3n2)oc1C	-6%	2%	9%	i	-16%	-11	/	/	/	/
COc1ccc(/C=C2/CCCC(CN(C)C)C2=O)cc1 (configuration not stated)	6.3µM*	?	2%	/	-33%	0	2.6µM*	7.3µM*	4.1µM*	?
COC(=O)c1[nH]c2ccc(Cl)cc2c1NC(=O)CCN1CCN(C2CCCCC2)CC1	-19%	-12%	6%	?	-39%	-1	/	/	/	/
CN(C)CCN(C)C1CN(Cc2ccc(F)cc2)S(=O)(=O)C1 (configuration not stated)	?	3%	/	i	3%	1	7%	-11%	-2%	-4%
COc1ccccc1NC(=O)c1nc(S(=O)(=O)Cc2ccccc2)ncc1Cl	4.5µM*	?	8%	?	-40%	-6	2.9µM*	5.8µM*	2.1µM*	15µM*
